Data: the supplement of paper PMC6555819

system: VDR homodimer (NR concentration 270 nM); assay: PBM binding z-score (relative to random genomic background probes); higher = stronger binding; sequences stand for … in GC…GCGATTGACAGCGTAGAATGAAGG
Summary of the method: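 Custom Agilent 4×180K protein-binding microarrays carried double-stranded probes. Their 34-nt variable regions held direct-repeat seeds, single-nucleotide variants, half-site ablations and random human genomic background sequences. Arrays were incubated 1 h with ligand-free nuclear receptor dimers in PBS pH 7.4, 2% milk, 0.02% Triton X-100, 1 mM DTT, 0.2 mg/mL BSA and 0.4 mg/ml salmon testes DNA. Antibodies against each partner (one per run) detected binding, and scanned fluorescence was regression-normalized. Binding z-scores use random background probes as reference.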

| Sequence | PBM binding z-score |
| --- | --- |
| TAGACTAGGTCATTCAGGGGCCAGTATAGAAAGC | 1.63 |
| TGTGCTAGGTCAGTTGGTCAGCTAACGAGCTGCC | -0.504 |
| TTACCACGGTGAAGGTCGTTGATCCCTCTGTAGA | 0.451 |
| TTACCAAGGTGAGCTGAGGTCGTTCATCCAACTC | 2.41 |
| ATCGGAAGGTCGACGAGGTGAGTATACACCGTTT | 0.813 |
| CCAGACAGGTGAAAGGTAACTTAGTCTGGTACGC | -0.23 |
| AGTCAAAGTTCAGGGCGAGGTAACGTAAAGCACG | 2.15 |
| TCTGGTTGGTCACGGAGGTCACACACGACGGGTA | 3.66 |
| TTACCAAGGTTAAGGTCGTTGATCCCTCTGTAGA | 2.83 |
| CCTCGGAGGACAAGAGGAGGTCAGAGCTGCCAGA | 0.697 |
| GCTTACGGGTCAAAGGATATAGCATGAATAGAAT | 0.703 |
| CGTCCAAGGTAAAAGGTCAGTGAAGAGATGACGG | 0.435 |
| CGTCCAAGGTCAGGGTCAGTGAAAGAGACTCGAA | 2.19 |
| ATCTCTAGGTAAAGTTCGGTGAAAGATCGATAGA | 0.916 |
| CAAACTAGGTCGAGGTCAAAGTCGGTTTGTGCCA | 5.19 |
| CCTAACGGGTCACGAGGTTATAGCACGACGAGCG | 1.91 |
| CAAACTAGGTCACGAAAGGCCAAAGTCGAATGAC | 1 |
| CGTGCAAGGTCAATGCTAGGTCAGTGAAAGCATT | 2.89 |
| CCTACTGGGCCATTCAGAGGTCATTGAGCATATG | 3.44 |
| ATACCAAGGTGATGGTGAGGTCGTTGATACTAAC | 2.63 |

| Sequence | PBM binding z-score |
| --- | --- |
| CCTTACGGGTCACGAGGTTACAGCACGACGAGCG | 1.89 |
| GATACAGGGTCAGCTAGAGGCCAGAGTATGGAAA | 0.622 |
| TGAATGAGGTTAAAGATCAGGGACCGTGGCGTCG | 0.608 |
| CAAACTTGGTCACGAAAGGTCAAAGTCGAATGAC | 3.11 |
| GGAACGAGGGCAAAGTTGATTGCATCTGTCGACG | 1.55 |
| CCTCGGAGGACAGAAGGTCAGAGCGGTCCGCTTT | 0.0325 |
| CAGCCTCGGTCAGGGCCAGTATAGGAGGAACGTT | -0.875 |
| TCGAGTAGGTTAGTCGAGGCATTCAGCCAACATA | -0.393 |
| CGTCCAATGTCATAGGAGGTCAGTGAAGACAGAT | 1.64 |
| GCTGCTTGGTCAGGTTGGTCAGCTAACGGGTACG | 0.00601 |
| GCAGACAGGTGAAGCGCAGGTAACTCAGGGTGGC | -0.755 |
| GCTAGCAGGCCATTTGGGTCCCTCAATGACGGGC | -0.499 |
| ATCTCTAGGTTACCAAGTTCAGTGAATGCCGAAC | 3.3 |
| CGTCCAAGGTCAATGCTAAGTCAGTGAAAGCATT | 2.06 |
| ATCGAAAGGTCTAGGTGAGTATAGAGAAAGGGAA | -0.115 |
| CATACAGGGTCAGCTTGGCCAGAGTAGGGACGGC | 0.849 |
| CCTACTGGGCTACGAAAGGTCATTGATTCAGTGA | 2.02 |
| ATATGTAGGTTGCATCCGGGTCATTCAGGCTATG | 2.66 |
| TAGCCTAGGTCATTCAAGGGCCAGTATAGAAAGC | 1.25 |
| AGAATGAGGATACCAAAGATCAGGGAAACGCTTG | -0.61 |
